The nature of experiment [1]: NCI Yeast Anticancer Drug Screen. Data for the rad50 strain (AID 155).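 Note: 0% = growth of vehicle-only cultures of the same strain.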 To be noted: S. cerevisiae rad50 strain growth inhibition; at 50.0 µM; stronger effect = higher value. An outline of the steps:
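Compounds were tested on a yeast strain with an engineered DNA damage repair alteration; the reported value is growth inhibition normalised to vehicle treatment.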

The nature of experiment [2]: NCI Yeast Anticancer Drug Screen. Data for the mec2-1 strain (AID 157). To be noted: S. cerevisiae mec2-1 strain, at 50.0 µM, stronger effect = higher value. The method, boiled down: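 Readout is yeast growth inhibition, normalised to vehicle-treated controls, in the mec2-1 strain exposed to compound.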
Experiment [3] in a line: NCI Yeast Anticancer Drug Screen. Data for the sgs1 mgt1 strain (AID 161).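 Note: 0% = growth of cultures given vehicle only.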 To be noted: S. cerevisiae sgs1 mgt1 strain, at 50.0 µM, stronger effect = higher value. The method, boiled down:
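Compounds are added to genetically altered yeast, and growth is compared with cultures given vehicle alone to give percent inhibition.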

Experiment [4] in a line: NCI Yeast Anticancer Drug Screen. Data for the cln2 rad14 strain (AID 165).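 Note: 0% = growth equal to vehicle treated cultures.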 To be noted: S. cerevisiae cln2 rad14 strain, at 50.0 µM, stronger effect = higher value. An outline of the steps:
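Relative to vehicle controls, growth inhibition of compound-treated cln2 rad14 yeast was recorded.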

The nature of experiment [5]: NCI Yeast Anticancer Drug Screen. Data for the bub3 strain (AID 167). The following applies: S. cerevisiae bub3 mutant strain, at 50.0 µM, stronger effect = higher value. The method, boiled down:
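Growth of a checkpoint-deficient yeast mutant is measured after compound exposure. Values represent inhibition relative to vehicle.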

Experiment [6] is described as follows: NCI Yeast Anticancer Drug Screen. Data for the mlh1 rad18 strain (AID 175). To be noted: S. cerevisiae mlh1 rad18 strain growth inhibition; at 50.0 µM; stronger effect = higher value. The method, boiled down: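 Test agents were incubated with a yeast strain of defined genotype (DNA damage repair defect). Inhibition of growth was derived by comparison with vehicle-exposed cultures.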

Our source for the growth inhibition values is PubChem BioAssay (NCI).

This is part of a sample that, as a whole, favours compounds with a hit. Of some 79,000 tested, about 15% had one in any assay. Values without a mark were called inactive. The source made the active and inactive calls. Cut-off read from the data, not from the text of the source: active = growth inhibition above about 70%; inactive = the rest.

Turning to `CC1(C)CN=C(Nc2ccc(Cl)cc2)S1`, the growth inhibition was 13.9% in experiment [1]; 1.45% in experiment [2]; -12.1% in experiment [3]; 13.5% in experiment [4]; -10.7% in experiment [5]; -31.2% in experiment [6].

For the compound `CN1CCC(O)(c2ccc(Br)cc2)C(C(=O)c2ccc(Br)cc2)C1` (stereo not given), the growth inhibition was 96.1% (active) in experiment [1]; 12.3% in experiment [2]; 99% (active) in experiment [3]; -2.65% in experiment [4]; 0.35% in experiment [5]; 34.8% in experiment [6].

`CC(=O)Nc1cccc([As+](C)(C)C)c1`: the growth inhibition was 14.3% in experiment [1]; 9.75% in experiment [2]; -2.8% in experiment [3]; -22.2% in experiment [4]; -3.35% in experiment [5]; 16.9% in experiment [6].

For the compound `Oc1ccccc1I`, the growth inhibition was 11.9% in experiment [1]; 4.85% in experiment [2]; -57% in experiment [3]; -8.7% in experiment [4]; -42.9% in experiment [5]; -14.2% in experiment [6].

With `CCCCCCCCCCCCCCCC[As](CCCCCCCCCCCCCCCC)SCC1OC(OC(C)=O)C(OC(C)=O)C(OC(C)=O)C1OC(C)=O` (stereo not given), the growth inhibition is -3.8% in experiment [1]; 3.45% in experiment [2]; 6% in experiment [3]; 1% in experiment [4]; -20.1% in experiment [5]; -20.6% in experiment [6].

As to `C1C[OH+]CC[OH+]CC[OH+]CC[OH+]CC[OH+]1.[Cl-].[V]`, the growth inhibition is -13.2% in experiment [1]; -6.25% in experiment [2]; -1.95% in experiment [3]; -10.8% in experiment [4]; -12% in experiment [5]; -1% in experiment [6].

For the compound `Cc1ccc(O)cc1C`, the growth inhibition in experiment [1] was 9.95%; in experiment [2] it was 14.1%; in experiment [3], 26%; in experiment [4], 26.8%; in experiment [5], 3.75%; in experiment [6], 7.95%.

`COc1cc(/C=C2\C(O)C3CCN2CC3)cc(OC)c1OC` (stereo not given): the growth inhibition in experiment [1] is -9.25%; in experiment [2], -2.15%; in experiment [3], -5.6%; in experiment [4], -8.65%; in experiment [5] it was 9.1%; in experiment [6] it was -6.8%.

In the case of `C[C@H](O)CCC(=O)c1ccoc1`, the growth inhibition in experiment [1] is -5.65%; in experiment [2], -2.6%; in experiment [3], -22.1%; in experiment [4] it was 6.2%; in experiment [5], -22.1%; in experiment [6], -14.1%.

As to `NC(=O)C[N+](=O)[O-]`, the growth inhibition in experiment [1] was -16.9%; in experiment [2], 17%; in experiment [3], -11.4%; in experiment [4], 11%; in experiment [5] it was -2.35%; in experiment [6], -2.2%.

Turning to `O=NNc1cccnc1`, the growth inhibition was -1.05% in experiment [1]; -17.1% in experiment [2]; -2.35% in experiment [3]; 4.45% in experiment [4]; -4.8% in experiment [5]; -38% in experiment [6].

For `O=[N+]([O-])c1cc(S(=O)(=O)O)cc([N+](=O)[O-])c1Cl`, the growth inhibition in experiment [1] is 8.35%; in experiment [2], 7%; in experiment [3] it was 2.85%; in experiment [4], 50.5%; in experiment [5] it was -17%; in experiment [6], 24.8%.

On to `COC(=O)[C@H]1[C@H]2CCOC1(c1cc(OC)c(OC)c(OC)c1)c1cc3c(cc1[C@H]2O)OCO3`, for which the growth inhibition in experiment [1] is -5.55%; in experiment [2], -63%; in experiment [3], -21.6%; in experiment [4], -14.3%; in experiment [5], -38%; in experiment [6] it was -0.6%.

Turning to `COC(=O)CP(=O)(OC)OCC(F)(F)F` (stereo not given), the growth inhibition was -32.8% in experiment [1]; -14.4% in experiment [2]; -23.5% in experiment [3]; -6% in experiment [4]; -33.6% in experiment [5]; -25.3% in experiment [6].

In the case of `Cc1cccnc1NN=O`, the growth inhibition in experiment [1] was -8.25%; in experiment [2], -23.9%; in experiment [3], -23.8%; in experiment [4], 10%; in experiment [5] it was -20.2%; in experiment [6] it was 13.6%.

For the compound `CC(C)N=Cc1ccccc1O.CC(C)N=Cc1ccccc1O.[Ni]`, the growth inhibition in experiment [1] was 51.3%; in experiment [2] it was 1.1%; in experiment [3], 48.6%; in experiment [4], -4.45%; in experiment [5], 7.05%; in experiment [6], 22.2%.

`NC(CCC(=O)NC(CSc1ccc([N+](=O)[O-])cc1[N+](=O)[O-])C(=O)NCC(=O)O)C(=O)O` (stereo not given): the growth inhibition in experiment [1] is 0.05%; in experiment [2] it was -4.75%; in experiment [3], 12.2%; in experiment [4], 8.7%; in experiment [5] it was 3.2%; in experiment [6], -11.1%.

For the compound `S=C(N=Nc1ccccc1)NNc1ccccc1.[Cu+2]`, the growth inhibition is -17.4% in experiment [1]; -28.8% in experiment [2]; -30% in experiment [3]; 1.8% in experiment [4]; 5.75% in experiment [5]; -15.2% in experiment [6].

As to `O=C1C2CC(CN3CCCCC23)C2CCCCN12` (stereo not given), the growth inhibition was -4.55% in experiment [1]; -24.1% in experiment [2]; 18.9% in experiment [3]; 8.35% in experiment [4]; -4.15% in experiment [5]; -24.2% in experiment [6].

Regarding `C[P+]1(C)CCCCC1`, the growth inhibition in experiment [1] is 7.15%; in experiment [2], 12.8%; in experiment [3], 0.35%; in experiment [4], -2.7%; in experiment [5], -8.85%; in experiment [6], -17.1%.
